LYPLA2 counter = LYPLA2 inhibitors, primary screen, counter-screen for PME1 inhibitor project, biochemical, fluorescence polarization, FP-Rh probe ABPP | Acyl-protein thioesterase 2 (Homo sapiens), O95372 | recombinant LYPLA2 | inhibition, % at 5.9 µM | actives 0.38% (n = 320,000);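 active means inhibition above the screen-wide mean plus 3 SD, limit set per campaign, cut at about 26% in these data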;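 further: 0% = LYPLA2 with DMSO and 100% = wells lacking LYPLA2 enzyme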
GSTO1 inh = inhibitors of recombinant GSTO1, primary screen, counter-screen for RBBP9 inhibitor project, biochemical, fluorescence polarization. activity-based probe fluorescence polarization. inhibition, % at 5.96 µM. actives 1.1% (n = 300,000);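 active means inhibition above the campaign mean inhibition plus 3 SD, cut at about 35% in these data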;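 further: 0% = GSTO1-1 with DMSO and 100% = wells lacking GSTO1-1 enzyme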
Target sequence (P78417 whole entry, looked up): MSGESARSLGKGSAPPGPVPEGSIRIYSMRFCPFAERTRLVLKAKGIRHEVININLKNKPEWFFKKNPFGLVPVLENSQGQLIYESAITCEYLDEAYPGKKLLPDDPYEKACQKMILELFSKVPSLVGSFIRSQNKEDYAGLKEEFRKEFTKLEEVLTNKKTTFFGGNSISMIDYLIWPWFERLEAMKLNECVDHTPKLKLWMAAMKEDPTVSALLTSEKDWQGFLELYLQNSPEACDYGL
LYPLA1 counter = LYPLA1 inhibitors, primary screen, counter-screen for PME1 inhibitor project, biochemical, fluorescence polarization, FP-Rh probe ABPP. actives 0.16% (n = 320,000). Acyl-protein thioesterase 1 (Homo sapiens), O75608. inhibition, % at 5.9 µM. recombinant LYPLA1;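 active means inhibition above the mean of all tested compounds plus 3 SD, set per campaign, cut at about 14% in these data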;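 further: inhibitors block serine hydrolase probe labeling of LYPLA1 so polarization falls; 0% = enzyme with DMSO and 100% = wells lacking LYPLA1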
PME-1 inh = PME-1 inhibitors via competitive probe labeling, primary screen, biochemical, fluorescence polarization, FP-Rh probe, HTS | Protein phosphatase methylesterase 1 (Homo sapiens), Q9Y570 | inhibition, % at 5.9 µM | actives 0.53% (n = 320,000) | AID 2130, 2009 | recombinant PME-1;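 active means inhibition above the campaign mean of all compounds plus 3 SD, cut at about 26% in these data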;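 further: competitive labeling of PME-1 active site by serine hydrolase directed probe; 0% = PME-1 with DMSO and 100% = wells lacking PME-1 enzyme; inhibitors block probe labeling so polarization falls and inhibition rises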
Target sequence (Q9Y570 whole entry, looked up): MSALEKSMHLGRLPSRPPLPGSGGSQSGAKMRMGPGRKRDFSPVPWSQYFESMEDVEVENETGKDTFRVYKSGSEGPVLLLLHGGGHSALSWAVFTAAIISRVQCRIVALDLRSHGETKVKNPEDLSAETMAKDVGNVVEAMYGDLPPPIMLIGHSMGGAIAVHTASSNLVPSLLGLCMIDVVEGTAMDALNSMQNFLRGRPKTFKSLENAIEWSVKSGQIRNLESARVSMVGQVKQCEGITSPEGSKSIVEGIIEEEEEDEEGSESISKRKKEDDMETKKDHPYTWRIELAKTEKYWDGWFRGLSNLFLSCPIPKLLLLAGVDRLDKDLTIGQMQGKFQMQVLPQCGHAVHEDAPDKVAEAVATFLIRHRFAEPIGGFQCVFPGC
Fam108B counter = mouse Fam108B serine hydrolase inhibitors, primary screen, counter-screen for RBBP9 inhibitor project, biochemical, fluorescence polarization; actives 0.33% (n = 300,000); AID 1947, 2009; recombinant Fam108B, FP-Rh probe fluorescence polarization; inhibition, % at 9.51 µM;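 active means inhibition above the screen mean inhibition plus 3 SD, computed separately per campaign, cut at about 18% in these data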;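 further: inhibitors lower polarization as less probe binds the enzyme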
PAD4 FP inh = human PAD4 inhibitors, primary screen, biochemical, fluorescence polarization, 1536-well format; Protein-arginine deiminase type-4 (Homo sapiens), Q9UM07; recombinant PAD4, RCA probe fluorescence polarization; inhibition, % at 6.36 µM; actives 0.41% (n = 330,000); AID 485272, 2010;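 active means percent inhibition above a cutoff equal to the mean of all tested compounds plus 3 SD, cut at about 15% in these data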;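 further: 0% = PAD4 with RCA probe and DMSO and 100% = probe without PAD4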
Fam108b confirm = mouse Fam108b serine hydrolase inhibitors, confirmation, counter-screen for RBBP9 inhibitor project, biochemical, fluorescence polarization, triplicate; actives 44% (n = 930); shares compounds with Fam108B counter; AID 1978, 2009; recombinant Fam108b, FP-Rh probe fluorescence polarization; inhibition, % at 9.51 µM;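 active means inhibition above a limit from the primary screen, the mean over all compounds plus 3 SD, cut at about 19% in these data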;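 further: 0% = median of active Fam108b wells and 100% = catalytically dead S170A mutant; inhibitors free the probe so polarization falls as inhibition rises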
Fam108b inh = inhibition of mouse Fam108b by HTS hits, late-stage follow-up, biochemical, gel-based ABPP, soluble recombinant form. inhibition, % at 20 µM. actives 44% (n = 260). fluorophosphonate probe. AID 588649, 2011. shares compounds with Fam108B counter; in the data active means inhibition above about 40%
GSTO1 inh conf = GSTO1 inhibitor hit confirmation, counter-screen for RBBP9 inhibitor project, biochemical, fluorescence polarization, triplicate. shares compounds with GSTO1 inh. recombinant GSTO1, probe fluorescence polarization. inhibition, % at 5.96 µM. actives 54% (n = 2,400). AID 2176, 2009;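 active means inhibition above the primary screen's cutoff, its mean inhibition plus 3 SD, cut at about 35% in these data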;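 further: loss of polarization as inhibitors block binding of rhodamine sulfonate ester activity probe; 0% = GSTO1 with DMSO and 100% = wells lacking GSTO1 enzyme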
LYPLA1 conf = LYPLA1 inhibitors, retest, confirmation, counter-screen for PME1 inhibitor project, biochemical, fluorescence polarization, FP-Rh probe ABPP | shares compounds with LYPLA1 counter | recombinant LYPLA1 | inhibition, % at 5.9 µM | actives 69% (n = 480) | AID 2233, 2010;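 active means mean inhibition across replicates above the hit cutoff set in the primary screen, cut at about 15% in these data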;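 further: loss of FP-Rh probe labeling of LYPLA1 seen as lower polarization; 0% = LYPLA1 with DMSO and 100% = wells lacking LYPLA1 enzyme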
LYPLA2 conf = LYPLA2 inhibitors, retest, confirmation, counter-screen for PME1 inhibitor project, biochemical, fluorescence polarization, FP-Rh probe ABPP. shares compounds with LYPLA2 counter. recombinant LYPLA2. inhibition, % at 5.9 µM. actives 72% (n = 1,100). AID 2232, 2010;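 active means mean inhibition across replicates above the hit cutoff set in the primary screen, cut at about 26% in these data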;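 further: blocked labeling of the enzyme by serine hydrolase FP-Rh probe lowers polarization; 0% = enzyme with DMSO and 100% = wells lacking LYPLA2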
PAD4 FP conf = human PAD4 inhibitors, confirmation, biochemical, fluorescence polarization | actives 28% (n = 1,200) | AID 488796, 2010 | recombinant PAD4, RCA probe fluorescence polarization | inhibition, % at 6.36 µM | shares compounds with PAD4 FP inh;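 active means mean inhibition across replicates above the hit cutoff set by the earlier primary screen, cut at about 15% in these data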;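 further: inhibitors block active-site labeling by the probe so polarization falls; 0% = PAD4 with probe and DMSO and 100% = probe without PAD4 enzyme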
* = called active by the depositor; . = not tested or not shown. A selection: hits, their analogues and other compounds. The true share with any hit is near 1.8%.

SMILES	LYPLA2 counter	GSTO1 inh	LYPLA1 counter	PME-1 inh	Fam108B counter	PAD4 FP inh	Fam108b confirm	GSTO1 inh conf	LYPLA1 conf	LYPLA2 conf	PAD4 FP conf	others
COc1ccc(C(=O)OCC(=O)c2ccc(CNC(C)=O)s2)cc1	5.4	.	2.0	0.9	.	-0.8	.	.	.	.	.
NC(=O)N/N=C/c1cccc(OCc2ccc(F)cc2)c1	7.9	2.0	1.8	1.7	2.0	2.8	.	.	.	.	.
CN(CC(=O)N1CCN(c2ccc(F)cc2)CC1)S(=O)(=O)c1ccc2c(c1)c(=O)n(C)c(=O)n2C	7.7	-3.2	-0.4	-4.8	0.0	-1.1	.	.	.	.	.
CCN(CC)C(=O)C1c2ccccc2Oc2ccccc21	72.1*	44.1*	57.6*	70.2*	47.0*	79.6*	3.4	8.9	2.5	3.5	6.8
CCc1ccc(S(=O)(=O)/N=C2/C=C(Sc3ncn[nH]3)C(=O)c3ccccc32)cc1	40.0*	82.8*	1.5	37.4*	54.2*	37.4*	56.9*	88.5*	.	47.4*	21.6*
COc1ccccc1C(=O)COC(=O)c1cccc(-n2cnnn2)c1	7.2	.	2.6	1.3	.	-5.1	.	.	.	.	.
Cc1cc2nc3ccc(N(C)C)cc3nc2cc1N	33.0*	47.4*	31.8*	40.3*	31.8*	29.3*	19.3*	41.5*	19.2*	24.5	31.1*
O=C(N/N=C/c1c(O)ccc2ccccc12)c1cccnc1	-2.3	15.2	-4.8	10.1	4.8	-11.2	.	.	.	.	.
O=C(O)CSc1cc(NS(=O)(=O)c2ccc(Cl)cc2)c2ccccc2c1O	28.1*	87.8*	3.8	28.1*	27.8*	31.4*	18.7*	.	.	13.3	-5.9
COc1ccc2ccccc2c1C(O)c1nccn1C (stereo unspecified)	29.6*	35.7*	23.9*	28.9*	25.6*	26.3*	55.5*	.	14.8*	8.6	39.2*	Fam108b inh=0.0
CCc1ccc(S(=O)(=O)/N=C2\C=C(Nc3ccc(O)cc3)C(=O)c3ccccc32)cc1	3.7	87.0*	-12.3	40.2*	20.1*	51.8*	17.1	87.1*	.	.	49.7*
Cc1cc(C)c(S(=O)(=O)/N=C2\C=C(Nc3ccc(C(=O)O)cc3)C(=O)c3ccccc32)c(C)c1	10.5	85.0*	-4.7	15.2	40.4*	52.5*	59.0*	88.6*	.	.	40.0*	Fam108b inh=0.0
CCCCC1OC2(C)OC(=N)C1(C#N)C(C#N)(C#N)C2c1ccccc1 (stereo unspecified)	1.1	4.8	1.4	-1.8	2.4	8.8	.	.	.	.	.
CCSc1ccc([C@@H]2[C@H]3C(=O)N(C)C(=O)[C@H]3[C@]3(C(=O)OC)CCCCN23)cc1OC	1.7	4.2	-1.2	-3.3	7.7	-2.3	.	.	.	.	.
NS(=O)(=O)c1ccc(NC2=CC(=O)C(=O)c3ccccc32)cc1	1.6	84.4*	1.8	8.6	20.0*	28.3*	32.2*	87.6*	.	.	61.5*	Fam108b inh=0.0
CCc1ccc(S(=O)(=O)/N=C2\C=C(Nc3cccc(C(=O)O)c3)C(=O)c3ccccc32)cc1	15.1	98.2*	10.2	29.2*	57.4*	71.1*	78.1*	91.6*	.	.	65.8*	Fam108b inh=40.0*
O=C(Nc1ccc[n+](CC(=O)c2cccc3ccccc23)c1)c1ccccc1	1.9	1.4	-2.8	2.7	-4.7	-3.4	.	.	.	.	.
CSc1nsc(/C=C/Nc2ccc(O)cc2C)c1C#N	30.3*	68.7*	21.6*	50.6*	21.2*	28.8*	13.9	.	-6.8	-6.9	-1.6
CC(=O)Nc1ccc2c(COC(=O)[C@@H](NS(=O)(=O)c3ccc(C)cc3)C(C)C)cc(=O)oc2c1	.	.	.	.	.	-0.7	.	.	.	.	.
CCN(CC)c1nc(N)c2c(N)nc3c(c2c1C#N)CC(c1ccccc1)O3 (stereo unspecified)	8.1	4.1	1.6	-1.2	11.8	-0.7	.	.	.	.	.
CCC(CC)C(=O)NCc1ccc2c(c1)cc(C)n2C	2.2	-2.1	1.2	0.9	-0.2	-4.9	.	.	.	.	.
Cc1ccsc1C=Nc1ccc(O)cc1	40.5*	92.3*	38.3*	55.4*	41.7*	30.0*	3.7	36.6*	6.1	-0.5	-5.0
CCCCN1CC(=O)N2[C@H]3c4cc(Br)ccc4OC[C@@H]3[C@H](C(=O)OCC)[C@]2(C)C1=O	-0.9	.	-2.8	4.9	.	-0.7	.	.	.	.	.
COc1ccc(S(=O)(=O)N(C)C)cc1NC(=O)COC(=O)C1CC1	.	.	.	.	.	1.3	.	.	.	.	.
Cc1ccc(C(=O)c2c3ccccc3[n+]([O-])n2CCC(=O)O)cc1	-7.1	-2.2	-1.0	6.2	0.6	-0.6	.	.	.	.	.
O=c1ccc2c(-c3ccccc3)c3ccc(O)cc3oc-2c1	40.9*	-2.9	45.8*	5.2	25.6*	29.3*	41.9*	.	33.1*	29.1*	63.1*	Fam108b inh=25.0
CCc1ccc(CNc2ccc(O)cc2)cc1	13.1	85.6*	5.8	37.8*	37.5*	14.9*	13.9	4.2	.	.	3.1
CCOC(=O)C1CCCN(C(=O)C2c3ccccc3Oc3ccccc32)C1 (stereo unspecified)	59.1*	45.5*	56.1*	65.9*	41.1*	93.5*	6.1	4.9	4.6	2.7	10.7

Source: PubChem BioAssay (The Scripps Research Institute Molecular Screening Center)
